The values below come from PubChem BioAssay (NCI).

Test systems include T-47D breast; BT-549 breast; MDA-MB-435 melanoma; SW-620 colon; MCF7 breast; HCT-116 colon; HCC-2998 colon; KM12 colon; MDA-MB-468 breast.
Assay in all cases: NCI-60 one-dose screen, 48 h (100 = growth as untreated, 0 = no growth, -100 = all killed)
What all share (conditions): 10 µM

Compounds without any hit were thinned out: in the full panel of roughly 83,000, 20% have a hit.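 Activity criterion: percent growth below 10, measured after cells in 96-well plates were exposed to a single compound concentration for 48 hours.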 Unmarked numbers belong to inactive results. Calls of active or inactive are those of the source.

For the compound `CC(=O)Nc1ccc(-n2cnc3cc(-c4ccc(O)cc4)ccc32)cc1F`, the growth in the assay on T-47D breast was 29.9%; in the assay on BT-549 breast it was 60.3%; in the assay on MDA-MB-435 melanoma, -25.7% (active); with SW-620 colon, 28.2%; in the assay on MCF7 breast, 26.3%; in the assay with HCT-116 colon, 13.9%. For the same compound, the growth in the assay on HCC-2998 colon is 33.3%; in the assay on KM12 colon, 4.96% (active); in the assay on MDA-MB-468 breast it was -12.3% (active).

For `CCCn1c(=O)c2[nH]c(-c3ccc(OCc4nc5ccc(C#N)cc5[nH]4)cc3)nc2n(CCC)c1=O`, the growth in the assay on T-47D breast is 35.7%; in the assay on BT-549 breast it was 92.6%; with MDA-MB-435 melanoma, 97.5%; in the assay on SW-620 colon, 80.5%; in the assay on MCF7 breast, -48.9% (active); in the assay on HCT-116 colon, 58.2%. In addition, the growth in the assay with HCC-2998 colon is 95.3%; in the assay with KM12 colon it was 75.5%; in the assay on MDA-MB-468 breast it was 65.9%.

Consider `COC1CC(Cn2cc(COc3ccc4ccc(=O)oc4c3)nn2)C(OCc2ccccc2)C(OCc2ccccc2)C1OCc1ccccc1` (stereo unspecified), for which the growth is 103% with T-47D breast; 122% with BT-549 breast; 103% in the assay with MDA-MB-435 melanoma; 97.1% in the assay with SW-620 colon; 84.8% in the assay on MCF7 breast; 76.6% in the assay on HCT-116 colon. For the same compound, the values for the growth in the assay on HCC-2998 colon, with KM12 colon and in the assay with MDA-MB-468 breast were 121%, 109% and 93.4%, respectively.

With `COc1ccc(/C(CSc2nnc(-c3c[nH]c4ccccc34)n2-c2ccccc2)=N/O)cc1`, the growth is 10.4% in the assay on T-47D breast; 16.5% with BT-549 breast; -5.25% (active) with MDA-MB-435 melanoma; 39.4% in the assay with SW-620 colon; 14.5% in the assay on MCF7 breast; 28.1% with HCT-116 colon. The growth is 42.4% in the assay on HCC-2998 colon, 21.2% with KM12 colon and 0.589% (active) in the assay with MDA-MB-468 breast.

In the case of `C=C(c1ccc(OC)c(N)c1)c1cc(C)nc2ccccc12`, the growth with T-47D breast was 62.6%; with BT-549 breast it was 64.8%; with MDA-MB-435 melanoma, -48.9% (active); in the assay on SW-620 colon, 18.4%; with MCF7 breast, 9.03% (active); in the assay on HCT-116 colon it was 8.49% (active). Also, the figures for the growth in the assay on HCC-2998 colon, in the assay on KM12 colon and in the assay on MDA-MB-468 breast were 11.4%, 10.5% and -16.3% (active), respectively.

On to `Cc1ccn2c(C(=O)c3ccc(Br)cc3)cc(-c3cc(-c4ccc(N(C)C)cc4)c(C#N)c(N)n3)c2c1`, for which the growth in the assay on T-47D breast was 50.5%; with BT-549 breast, 61.9%; in the assay on MDA-MB-435 melanoma, 65%; in the assay with SW-620 colon, 41.5%; with MCF7 breast it was 46.2%; with HCT-116 colon, 36.2%. In addition, the growth is 64.6% with HCC-2998 colon, 62.4% in the assay with KM12 colon and -15% (active) in the assay on MDA-MB-468 breast.

For `CN(C(=O)c1ccc(C(F)(F)F)cc1C(F)(F)F)c1sc2c(c1C#N)CCC(=O)C2`, the growth with T-47D breast was 1.04% (active); in the assay on BT-549 breast, 20.8%; in the assay with MDA-MB-435 melanoma, 101%; in the assay with SW-620 colon it was 18.9%; in the assay on MCF7 breast, 85.8%; with HCT-116 colon, 25.2%. For the same compound, the growth in the assay with HCC-2998 colon is 94.4%; in the assay with KM12 colon, 74.3%; in the assay on MDA-MB-468 breast, 51.9%.

Consider `CC1=C(c2cc(-c3ccc(Cl)cc3)c(C#N)c(N)n2)C(c2ccccc2)NC(=S)N1` (stereo unspecified), for which the growth in the assay on T-47D breast is 54.5%; in the assay on BT-549 breast, 42.1%; in the assay with MDA-MB-435 melanoma it was 25.3%; with SW-620 colon, 45.7%; in the assay on MCF7 breast, 31.6%; in the assay on HCT-116 colon it was -18.8% (active). Further, the growth in the assay with HCC-2998 colon was 83.3%; in the assay on KM12 colon it was 49.5%; in the assay on MDA-MB-468 breast, 35%.

As for `O=C(Cc1ccc2c(c1)CN(C1CCC(=O)NC1=O)C2=O)NCCc1ccccc1` (stereo unspecified), the growth in the assay with T-47D breast is 1.71% (active); with BT-549 breast, -37.2% (active); in the assay with MDA-MB-435 melanoma it was 35%; in the assay with SW-620 colon, 10.6%; with MCF7 breast, 18.9%; with HCT-116 colon, 70.8%. The figures for the growth with HCC-2998 colon, in the assay on KM12 colon and with MDA-MB-468 breast were -11.4% (active), 6.24% (active) and -46.1% (active), respectively.

For the compound `CCCCSc1nc(Nc2ccc(/C(C)=N/NC(N)=S)cc2)c(C#N)c(-c2ccc(F)cc2)n1`, the growth with T-47D breast was 46.8%; in the assay on BT-549 breast it was 31.5%; in the assay with MDA-MB-435 melanoma, 78.6%; in the assay with SW-620 colon, 67.7%; in the assay with MCF7 breast, 41.3%; with HCT-116 colon, 36.3%. Besides, the growth in the assay with HCC-2998 colon is 66.9%; with KM12 colon, 60.2%; in the assay with MDA-MB-468 breast, -1.25% (active).

With `CC1(c2ccccc2)NC(=O)N(CC(=O)Nc2ccc(C(=O)/C=C/c3ccc(Br)cc3)cc2)C1=O` (stereo unspecified), the growth with T-47D breast is 14.3%; in the assay with BT-549 breast, 25.4%; with MDA-MB-435 melanoma, -44% (active); in the assay with SW-620 colon, 32.7%; with MCF7 breast it was -42.6% (active); in the assay with HCT-116 colon, -69.7% (active). The growth with HCC-2998 colon was 10.5%; in the assay on KM12 colon, -27.8% (active); in the assay with MDA-MB-468 breast, -8.76% (active).

Take `CC(C)C1=C[C@@]23CC[C@@H]4[C@](C)(CCC[C@]4(C)C(=O)NCc4ccccc4)[C@H]2C[C@@H]1[C@H]1C(=O)OC(=O)[C@H]13`: the growth was 56% in the assay on T-47D breast; 69.6% in the assay on BT-549 breast; 49.6% in the assay with MDA-MB-435 melanoma; 54.2% in the assay with SW-620 colon; 13.2% with MCF7 breast; 23.1% in the assay on HCT-116 colon. Besides, the growth in the assay on HCC-2998 colon was 53.8%; with KM12 colon it was 24.9%; in the assay with MDA-MB-468 breast it was 41.5%.

In the case of `CN1C(=O)N(C)C2SC(N/N=C/c3ccc(F)cc3)=NC21` (stereo unspecified), the growth in the assay on T-47D breast is 37.9%; in the assay on BT-549 breast, 9.3% (active); in the assay with MDA-MB-435 melanoma it was -28.8% (active); in the assay with SW-620 colon it was 30.1%; with MCF7 breast it was 21.6%; in the assay on HCT-116 colon it was 24.9%. Also, the growth with HCC-2998 colon was 69.8%; with KM12 colon, 28.2%; with MDA-MB-468 breast it was -12.3% (active).

Turning to `O=C(CSc1nnc(-c2c[nH]c3ccccc23)n1-c1ccccc1)Nc1ccc(C(=O)/C=C/c2ccccc2Cl)cc1`, the growth was 43.1% in the assay on T-47D breast; 84.4% in the assay with BT-549 breast; 65.8% in the assay with MDA-MB-435 melanoma; 87.6% in the assay on SW-620 colon; 40.4% in the assay on MCF7 breast; 22.1% in the assay on HCT-116 colon. For the same compound, the growth in the assay with HCC-2998 colon was 94.6%; in the assay with KM12 colon, 74.7%; with MDA-MB-468 breast it was 72.1%.
